Results from paper PMC11062922 (Nature Chemical Biology, 2023).
Where two headings read alike, the source gives them in different places.

Legend:
[1] = tested on: AAK1; parameters: species or system human, MV4-11 + K-562 + COLO205 + SK-N-BE2 + OVCAR-8; details: read-out: apparent Kd, n = 1
[2] = tested on: CLK1; parameters: species or system human, MV4-11 + K-562 + COLO205 + SK-N-BE2 + OVCAR-8; details: read-out: apparent Kd, compound concentrations: 100 nM and 1000 nM (sheet 'Samples'), n = 1
[3] = tested on: CLK4; parameters: species or system human, MV4-11 + K-562 + COLO205 + SK-N-BE2 + OVCAR-8; details: read-out: apparent Kd, compound concentrations: 100 nM and 1000 nM (sheet 'Samples'), n = 1
[4] = tested on: CSNK2A1;CSNK2A3; parameters: species or system human, MV4-11 + K-562 + COLO205 + SK-N-BE2 + OVCAR-8; details: read-out: apparent Kd, compound concentrations: 100 nM and 1000 nM (sheet 'Samples'), n = 1
[5] = tested on: CSNK2A2; parameters: species or system human, MV4-11 + K-562 + COLO205 + SK-N-BE2 + OVCAR-8; details: read-out: apparent Kd, compound concentrations: 100 nM and 1000 nM (sheet 'Samples'), n = 1
[6] = target: Q6ZSR9 (human, UniProt Q6ZSR9); parameters: species or system MV4-11 + K-562 + COLO205 + SK-N-BE2 + OVCAR-8; details: read-out: apparent Kd, compound concentrations: 100 nM and 1000 nM (sheet 'Samples'), n = 1
[7] = tested on: RIPK2; parameters: species or system human, MV4-11 + K-562 + COLO205 + SK-N-BE2 + OVCAR-8; details: read-out: apparent Kd, n = 1
[8] = tested on: ABL1; parameters: species or system human, MV4-11 + K-562 + COLO205 + SK-N-BE2 + OVCAR-8; details: read-out: apparent Kd; compound concentrations:100 nM and 1000 nM (sheet 'Samples'); n = 1
[9] = tested on: ABL2; parameters: species or system human, MV4-11 + K-562 + COLO205 + SK-N-BE2 + OVCAR-8; details: read-out: apparent Kd; compound concentrations:100 nM and 1000 nM (sheet 'Samples'); n = 1
[10] = tested on: BCR; parameters: species or system human, MV4-11 + K-562 + COLO205 + SK-N-BE2 + OVCAR-8; details: read-out: apparent Kd; compound concentrations:100 nM and 1000 nM (sheet 'Samples'); n = 1
[11] = tested on: FYN; parameters: species or system human, MV4-11 + K-562 + COLO205 + SK-N-BE2 + OVCAR-8; details: read-out: apparent Kd; compound concentrations:100 nM and 1000 nM (sheet 'Samples'); n = 1
[12] = tested on: GAK; parameters: species or system human, MV4-11 + K-562 + COLO205 + SK-N-BE2 + OVCAR-8; details: read-out: apparent Kd; compound concentrations:100 nM and 1000 nM (sheet 'Samples'); n = 1
[13] = tested on: HCK; parameters: species or system human, MV4-11 + K-562 + COLO205 + SK-N-BE2 + OVCAR-8; details: read-out: apparent Kd; compound concentrations:100 nM and 1000 nM (sheet 'Samples'); n = 1
[14] = tested on: LCK; parameters: species or system human, MV4-11 + K-562 + COLO205 + SK-N-BE2 + OVCAR-8; details: read-out: apparent Kd; compound concentrations:100 nM and 1000 nM (sheet 'Samples'); n = 1
[15] = tested on: PTK6; parameters: species or system human, MV4-11 + K-562 + COLO205 + SK-N-BE2 + OVCAR-8; details: read-out: apparent Kd; compound concentrations:100 nM and 1000 nM (sheet 'Samples'); n = 1
[16] = tested on: RET; parameters: species or system human, MV4-11 + K-562 + COLO205 + SK-N-BE2 + OVCAR-8; details: read-out: apparent Kd; compound concentrations:100 nM and 1000 nM (sheet 'Samples'); n = 1
[17] = tested on: RIPK3; parameters: species or system human, MV4-11 + K-562 + COLO205 + SK-N-BE2 + OVCAR-8; details: read-out: apparent Kd; compound concentrations:100 nM and 1000 nM (sheet 'Samples'); n = 1
[18] = tested on: TNK1; parameters: species or system human, MV4-11 + K-562 + COLO205 + SK-N-BE2 + OVCAR-8; details: read-out: apparent Kd; compound concentrations:100 nM and 1000 nM (sheet 'Samples'); n = 1
[19] = tested on: YES1; parameters: species or system human, MV4-11 + K-562 + COLO205 + SK-N-BE2 + OVCAR-8; details: read-out: apparent Kd; compound concentrations:100 nM and 1000 nM (sheet 'Samples'); n = 1
[20] = compound concentrations:100 nM and 1000 nM (sheet 'Samples')

Q6ZSR9, sequence (Q6ZSR9 whole entry, looked up): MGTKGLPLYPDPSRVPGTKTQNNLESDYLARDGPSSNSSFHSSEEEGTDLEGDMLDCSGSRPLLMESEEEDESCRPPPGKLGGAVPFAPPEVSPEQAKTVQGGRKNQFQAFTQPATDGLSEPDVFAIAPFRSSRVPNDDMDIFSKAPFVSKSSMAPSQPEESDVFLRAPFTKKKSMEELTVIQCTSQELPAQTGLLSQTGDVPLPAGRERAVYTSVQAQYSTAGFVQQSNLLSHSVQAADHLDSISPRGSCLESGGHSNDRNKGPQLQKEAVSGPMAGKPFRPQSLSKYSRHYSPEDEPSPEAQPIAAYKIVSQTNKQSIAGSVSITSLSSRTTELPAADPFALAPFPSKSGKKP

Compound: O=C1N=C(NCCc2ccccn2)S/C1=C\c1ccc2ncccc2c1 [RO4508346-000]
- potency estimated from few doses ([1]; compound concentrations: 100 nM and 1000 nM (sheet 'Samples'), CATDS: 8.8556384492670503E-2): 711 nM
- potency estimated from few doses ([2]; CATDS: 0.10354679729128299): 485 nM
- potency estimated from few doses ([3]; CATDS: 0.116533275678242): 377 nM
- potency estimated from few doses ([4]; CATDS: 0.14119727464160201): 262 nM
- potency estimated from few doses ([5]; CATDS: 0.15250276369697799): 229 nM
- potency estimated from few doses ([6]; CATDS: 9.3045263541922094E-2): 625 nM
- potency estimated from few doses ([7]; compound concentrations: 100 nM and 1000 nM (sheet 'Samples'), CATDS: 9.0933210372185796E-2): 663 nM

Compound: CCN(CC)CCOc1ccc(Nc2ncc3cc(-c4c(Cl)cccc4Cl)c(=O)n(C)c3n2)cc1 [SB-601273]
- potency estimated from few doses [8]: 72.7 nM
- potency estimated from few doses [9]: 8.98 nM
- potency estimated from few doses [10]: 5.53 nM
- potency estimated from few doses [11]: 130 nM
- potency estimated from few doses [12]: 55.4 nM
- potency estimated from few doses [13]: 299 nM
- potency estimated from few doses [14]: 39 nM
- potency estimated from few doses [15]: 224 nM
- potency estimated from few doses [16]: 167 nM
- potency estimated from few doses [7, 20]: 19.4 nM
- potency estimated from few doses [17]: 765 nM
- potency estimated from few doses [18]: 631 nM
- potency estimated from few doses [19]: 80.1 nM

Compound: O=C1N=C(NCc2ccccc2Cl)S/C1=C\c1ccc2ncccc2c1 [RO4506917-000]
- potency estimated from few doses ([1]; compound concentrations: 100 nM and 1000 nM (sheet 'Samples'), CATDS: 0.11408276718016799): 696 nM
- potency estimated from few doses ([2]; CATDS: 0.13615422717459799): 443 nM
- potency estimated from few doses ([3]; CATDS: 0.16237253930463899): 307 nM
- potency estimated from few doses ([4]; CATDS: 0.21358904197946299): 190 nM
- potency estimated from few doses ([5]; CATDS: 0.17001055355195799): 281 nM
- potency estimated from few doses ([6]; CATDS: 9.7347252089560202E-2): 1190 nM

Compound: Nc1nc(-c2ccc3c(N)n[nH]c3c2)cc(N2CCCCC2)n1 [GSK2228768A]
- potency estimated from few doses [1, 20]: 749 nM
